Results taken from PubChem BioAssay (NCI).
Several values for one entry are separate records, joined by “and”; a condition that tells them apart may be missing. Identical values can stand only once. The panel holds about 79,000 compounds, 15% with a hit somewhere; the sample as a whole holds those more often. Where a structure was tested more than once in an assay, its records may differ in their call. Activity calls are given as the source filed them. No stated cut-off is given here; in the data, active means growth inhibition above about 70%; inactive means the rest.

Tests used:
[1] = NCI Yeast Anticancer Drug Screen. Data for the rad50 strain (AID 155);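 further: 0% = growth of vehicle-only cultures of the same strain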; settings: S. cerevisiae rad50 strain growth inhibition, stronger effect = higher value
Summary of the method: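 Compounds were tested on a yeast strain with an engineered DNA damage repair alteration; the reported value is growth inhibition normalised to vehicle treatment.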

[2] = NCI Yeast Anticancer Drug Screen. Data for the mec2-1 strain (AID 157); settings: S. cerevisiae mec2-1 strain, stronger effect = higher value
Summary of the method: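 Mutant yeast (mec2-1) grown with compound; growth inhibition relative to vehicle control reported.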

[3] = NCI Yeast Anticancer Drug Screen. Data for the sgs1 mgt1 strain (AID 161);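 further: 0% = growth of cultures given vehicle only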; settings: S. cerevisiae sgs1 mgt1 strain, stronger effect = higher value
Summary of the method: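 Compounds are added to genetically altered yeast, and growth is compared with cultures given vehicle alone to give percent inhibition.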

[4] = NCI Yeast Anticancer Drug Screen. Data for the cln2 rad14 strain (AID 165);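 further: 0% = growth equal to vehicle treated cultures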; settings: S. cerevisiae cln2 rad14 strain, stronger effect = higher value
Summary of the method: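 Readout is yeast growth inhibition versus vehicle-treated controls, using a strain with cln2 and rad14 alterations exposed to compound.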

[5] = NCI Yeast Anticancer Drug Screen. Data for the bub3 strain (AID 167); settings: S. cerevisiae bub3 mutant strain, stronger effect = higher value
Summary of the method: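 Growth of a checkpoint-deficient yeast mutant is measured after compound exposure. Values represent inhibition relative to vehicle.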

[6] = NCI Yeast Anticancer Drug Screen. Data for the mlh1 rad18 strain (AID 175); settings: S. cerevisiae mlh1 rad18 strain growth inhibition, stronger effect = higher value
Summary of the method: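 Genetically defined yeast (DNA repair-deficient) exposed to compounds; growth inhibition determined relative to vehicle.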

[7] = at 5.0 µM (retest, dose inferred, filed as 0.5)
[8] = at 50.0 µM (retest, dose inferred, filed as 5.0)

SMILES | growth inhibition [1, 7] | growth inhibition [1, 8] | growth inhibition ([1]; at 50.0 µM) | growth inhibition [2, 7] | growth inhibition [2, 8] | growth inhibition ([2]; at 50.0 µM) | growth inhibition [3, 7] | growth inhibition [3, 8] | growth inhibition ([3]; at 50.0 µM) | growth inhibition [4, 7] | growth inhibition [4, 8] | growth inhibition ([4]; at 50.0 µM) | growth inhibition [5, 7] | growth inhibition [5, 8] | growth inhibition ([5]; at 50.0 µM) | growth inhibition [6, 7] | growth inhibition [6, 8] | growth inhibition ([6]; at 50.0 µM)
Cc1c2cc[n+](C)cc2c(C)c2c1[nH]c1ccccc12 | 28% (inactive) | 68% (inactive) | 27.5% (inactive) and 40.4% (inactive) | 18% (inactive) | 22% (inactive) | 29.2% (inactive) and -21.1% (inactive) | 28% (inactive) | 36% (inactive) | 75.7% (active) and -25% (inactive) | 27% (inactive) | 32% (inactive) | 23.8% (inactive) and 2.8% (inactive) | 12% (inactive) | 31% (inactive) | 62.8% (inactive) and -38.5% (inactive) | 16% (inactive) | 39% (inactive) | 54.5% (inactive) and 26.9% (inactive)
Cc1cc(C)nc(NS(=O)(=O)c2ccc(Nc3c4ccccc4nc4c(C(=O)NCCCN(CCO)CCO)cccc34)cc2)n1 | -20% (inactive) | 20% (inactive) | 45% (inactive) | -13% (inactive) | -14% (inactive) | 25.8% (inactive) | -2% (inactive) | -5% (inactive) | -4.65% (inactive) | 70% (active) | 5% (inactive) | 74.3% (active) | -14% (inactive) | 3% (inactive) | 78.2% (active) | -7% (inactive) | 1% (inactive) | 60.2% (inactive)
CCN(CC)CCC(=O)/C=C/c1ccccc1 | 31% (inactive) | 95% (active) | 99.3% (active) and 29.2% (inactive) | 27% (inactive) | 100% (active) | 99.6% (active) and 56.1% (inactive) | 60% (inactive) | 100% (active) | 99.5% (active) and 28.6% (inactive) | 42% (inactive) | 97% (active) | 99.3% (active) and 6.75% (inactive) | 58% (inactive) | 99% (active) | 99.5% (active) and 49.5% (inactive) | 32% (inactive) | 99% (active) | 99.3% (active) and 36% (inactive)
CCN1/C(=C/C=C/C=C/c2sc3ccccc3[n+]2CC)Sc2ccccc21 | 97% (active) | 25% (inactive) | 56.1% (inactive) and 66.5% (inactive) | 98% (active) | 28% (inactive) | 64.7% (inactive) and 70.8% (active) | 96% (active) | 11% (inactive) | 79.5% (active) and 58.2% (inactive) | 93% (active) | 28% (inactive) | 67.7% (inactive) and 65.2% (inactive) | 97% (active) | 1% (inactive) | 53.8% (inactive) and 52.5% (inactive) | 96% (active) | 14% (inactive) | 54.5% (inactive) and 43.6% (inactive)
CCN(CC)CCNc1nc(NCCN(CC)CC)c2nc(-c3ccccc3)c(-c3ccccc3)nc2n1 | 91% (active) | 98% (active) | 98.8% (active) | 84% (active) | 98% (active) | 98.2% (active) | 95% (active) | 99% (active) | 98.8% (active) | 76% (active) | 97% (active) | 98% (active) | 92% (active) | 98% (active) | 98% (active) | 92% (active) | 98% (active) | 98.4% (active)
CCN(CC)CCOc1ccc2c(C)c(-c3ccccc3)c(=O)oc2c1 | 0% (inactive) | 23% (inactive) | 62% (inactive) | -3% (inactive) | 34% (inactive) | 3% (inactive) | 10% (inactive) | 38% (inactive) | 34.8% (inactive) | -5% (inactive) | 18% (inactive) | -44.8% (inactive) | -4% (inactive) | 27% (inactive) | 60.8% (inactive) | 2% (inactive) | 30% (inactive) | 21.1% (inactive)
CC(C)CCC[C@@H](C)[C@H]1CC[C@H]2[C@@H]3CC=C4N5CCCN=C5CC[C@]4(C)[C@H]3CC[C@]12C | 2% (inactive) | 98% (active) | 98% (active) | -20% (inactive) | 99% (active) | 98.7% (active) | -15% (inactive) | 89% (active) | 98.5% (active) | 0% (inactive) | 54% (inactive) | 98.2% (active) | 0% (inactive) | 97% (active) | 98.2% (active) | -8% (inactive) | 98% (active) | 97.9% (active)
Nc1ncnc2c1ncn2C1SC(CO)C(O)C1O (stereo not drawn) | 0% (inactive) | 8% (inactive) | 4.35% (inactive) and 13.3% (inactive) and 42.6% (inactive) | -6% (inactive) | 5% (inactive) | 32.3% (inactive) and 4.55% (inactive) and -7.25% (inactive) | 0% (inactive) | 7% (inactive) | 3.2% (inactive) and 3.55% (inactive) and 36.1% (inactive) | -4% (inactive) | -4% (inactive) | 11.2% (inactive) and 44.8% (inactive) and 2.35% (inactive) | -3% (inactive) | -7% (inactive) | -21.4% (inactive) and -3.85% (inactive) and -4.3% (inactive) | 13% (inactive) | 25% (inactive) | 14.7% (inactive) and 4.75% (inactive) and -3.25% (inactive)
CNC(=O)OCCN1c2ccccc2Sc2ccccc21 | -22% (inactive) | 93% (active) | 89.5% (active) | -9% (inactive) | 68% (inactive) | 92% (active) | 8% (inactive) | 91% (active) | 93.3% (active) | -1% (inactive) | 82% (active) | 90.3% (active) | 0% (inactive) | 95% (active) | 92% (active) | -9% (inactive) | 92% (active) | 91.5% (active)
COc1ccc(NC(=O)C(=O)NO)c(OC)c1 | 19% (inactive) | 94% (active) | 90.8% (active) | -2% (inactive) | 96% (active) | 91.1% (active) | 9% (inactive) | 94% (active) | 91% (active) | -10% (inactive) | 94% (active) | 87.9% (active) | 4% (inactive) | 93% (active) | 91.2% (active) | -28% (inactive) | 95% (active) | 87.9% (active)
COC(=O)c1ccc(O)c(OC)c1 | -1% (inactive) | -5% (inactive) | -25.2% (inactive) | 1% (inactive) | -3% (inactive) | -2.35% (inactive) | 0% (inactive) | -1% (inactive) | -8.9% (inactive) | -2% (inactive) | 2% (inactive) | 28.1% (inactive) | 12% (inactive) | 27% (inactive) | 12.8% (inactive) | -4% (inactive) | -3% (inactive) | 9.5% (inactive)
O=[N+]([O-])Cc1cnc2nncn2n1 | -6% (inactive) | 96% (active) | 86.3% (active) | -9% (inactive) | 97% (active) | 98.4% (active) | 2% (inactive) | 96% (active) | 99.2% (active) | 2% (inactive) | 53% (inactive) | 24.2% (inactive) | -27% (inactive) | 99% (active) | 38.5% (inactive) | -12% (inactive) | 97% (active) | 87.5% (active)
CCOc1ccc(N/N=C(\CCC(=O)O)C(=O)O)cc1 | -6% (inactive) | 92% (active) | 96% (active) | -9% (inactive) | 77% (active) | 81% (active) | -3% (inactive) | 84% (active) | 50.2% (inactive) | -64% (inactive) | 94% (active) | 94.1% (active) | -15% (inactive) | -45% (inactive) | 86.7% (active) | -5% (inactive) | 96% (active) | 95.2% (active)
O=C1NC(=O)c2cc([N+](=O)[O-])ccc21 | -9% (inactive) | 12% (inactive) | 6.65% (inactive) and 0.9% (inactive) | 0% (inactive) | 4% (inactive) | -21.9% (inactive) and 3.5% (inactive) | -2% (inactive) | 8% (inactive) | 5.35% (inactive) and 17% (inactive) | -5% (inactive) | -5% (inactive) | -1.95% (inactive) and 55% (inactive) | 0% (inactive) | 13% (inactive) | -0.35% (inactive) and 34.4% (inactive) | -4% (inactive) | 12% (inactive) | 11.3% (inactive) and -14.6% (inactive)
O[Si](c1ccccc1)(c1ccccc1)c1ccccc1.O[Si](c1ccccc1)(c1ccccc1)c1ccccc1.O[Si](c1ccccc1)(c1ccccc1)c1ccccc1.[O]=[V] | 58% (inactive) | 64% (inactive) | 62.1% (inactive) | 37% (inactive) | 50% (inactive) | 67% (inactive) | 46% (inactive) | 58% (inactive) | 70.3% (active) | 15% (inactive) | 31% (inactive) | 27.1% (inactive) | 63% (inactive) | 62% (inactive) | 43.4% (inactive) | 53% (inactive) | 58% (inactive) | 72.6% (active)
c1cc2c3c(c1)c1cc4c(cc1c[n+]3CC2)OCO4 | 14% (inactive) | 38% (inactive) | 89.9% (active) | 23% (inactive) | 36% (inactive) | 92.5% (active) | 25% (inactive) | 41% (inactive) | 92.1% (active) | 13% (inactive) | 18% (inactive) | 90.8% (active) | 2% (inactive) | 20% (inactive) | 90.8% (active) | 25% (inactive) | 51% (inactive) | 90.9% (active)
